Measurements from PubChem BioAssay (NCATS).
Inconclusive results are not listed. Unmarked numbers belong to inactive results. Calls come from the whole dose curve; as a rule, active = well fitted curve in the direction sought with a large enough effect; inconclusive = small, poorly fitted or top-dose-only effect, or another doubt; inactive = no such curve, though single readings can be large or run the other way.

Assay: qHTS for Inhibitors of Ubiquitin-specific Protease USP2a Using CHOP2 as the Reporter: K633 Counterscreen (AID 652168); note: % of control where 0% means no effect
Conditions: No-enzyme DiUb K48 IQF substrate fluorescence interference, kinetic; series mostly up to 57.5 µM; activity change, negative = inhibition: at the top concentration
Procedure, shortened: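 Detection-system control: fluorescence of K48-linked DiUb-4IQF substrate (100 nM as added) tracked over time, Ex 525/Em 598, with pinned compounds and no enzyme, in pH 8 Tris buffer containing beta-mercaptoethanol and 0.05% Chaps.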

Structure (SMILES)	activity change, negative = inhibition [%]
Cc1ccc(S(=O)(=O)Nc2cnccc2C(=O)Nc2nc3ccccc3s2)cc1	-6.86
CCc1ccc(S(=O)(=O)Nc2cnccc2C(=O)Nc2nc(-c3ccccc3)cs2)cc1	-4.55
Cc1ccc(S(=O)(=O)Nc2cnccc2C(=O)NCCc2ccccc2)cc1	-3.94
O=C(Nc1nc(-c2ccccc2)cs1)c1ccncc1NS(=O)(=O)c1ccc(F)cc1	-6.54
Cc1ccc(S(=O)(=O)Nc2cnccc2C(=O)Nc2nc(-c3ccco3)cs2)cc1	-4.21
O=S(=O)(Nc1nccs1)c1ccc(Nc2nc(-c3ccc(Cl)c(Cl)c3)cs2)cc1	-12.2
N#Cc1ccc(S(=O)(=O)Nc2cnccc2C(=O)Nc2nc(-c3ccccc3)cs2)cc1	-10.5
O=C(Nc1nc(-c2ccccc2)cs1)c1ccncc1NS(=O)(=O)c1ccc2c(c1)CCC2	-2.46
O=C(O)C1CCC(C(=O)Nc2ccc([S+](=O)([O-])Nc3nccs3)cc2)CC1 (stereo not given)	-0.76
Cc1ccc(S(=O)(=O)Nc2cnccc2C(=O)Nc2nc(-c3nc4ccccc4s3)cs2)cc1	-4.3
Nc1cccc(S(=O)(=O)Nc2cnccc2C(=O)Nc2nc(-c3ccccc3)cs2)c1	-6.4
O=C(Nc1ccc(S(=O)(=O)Nc2nccs2)cc1)c1ccnc2ccccc12	-16.3
Cc1ccc(-c2csc(NC(=O)c3ccncc3NS(=O)(=O)c3ccc(C)cc3)n2)cc1	1.55
O=C(Nc1nc(-c2ccccc2)cs1)c1ccncc1NS(=O)(=O)c1ccc(C(F)(F)F)cc1	-2.24
O=C(Nc1nc(-c2ccccc2)cs1)c1ccncc1NS(=O)(=O)c1cccs1	-3.99
